# PubChem BioAssay (NCI)
# Compounds without any hit were thinned out: in the full panel of roughly 83,000, 20% have a hit.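 Treatment: one concentration, 48 hours, 96-well format. Scoring: percent growth, with anything below 10 considered active.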 Unmarked numbers belong to inactive results. Activity calls are given as the source filed them.
# System: HL-60(TB) leukemia
# Assay: NCI-60 one-dose screen, 48 h (100 = growth as untreated, 0 = no growth, -100 = all killed)
# Settings: 10 µM unless noted
row,SMILES,growth
1,O=C(CC(O)c1ccccc1)Nc1ccccn1 (centres undefined),97.3%
2,Cc1cccc(Cc2cnc(NC(=O)/C=C/c3ccco3)s2)c1,-44.8% (active)
3,O=C(Nc1nc2ccc(S(=O)(=O)Nc3ccc(C4(C(F)(F)F)CC4)cc3)cc2[nH]1)c1cnccn1,-12.2% (active)
4,COc1ccc(/C=C/C(=O)c2ccc(Nc3ccnc4cc(Cl)ccc34)cc2)cc1,17.5%
